Experimental data published in PubChem BioAssay.
The source made the active and inactive calls. Unless noted, how the calls were made is not given here.

Columns and labels:
[1] = compounds binding Alexa647 anti-His antibody – biochemical, small-molecule microarray, 635 nm fluorescence, artefact control for SMM control protein annotation, primary screen (AID 1128); conditions: higher = more signal;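 further: score merges feature fluorescence with signal-to-noise for each printed compound spot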
[2] = system: Human papillomavirus type 1a E7 protein (residues 1-88); test: HPV1a E7 small-molecule binders, primary screen, biochemical, small-molecule microarray, residues 1-88, 635 nm (AID 1129); conditions: small-molecule microarray binding, fluorescence 635 nm; higher = more signal
[3] = target: Focal adhesion kinase 1 (Homo sapiens) (UniProt Q05397); test: PTK2 protein binding on printed compound slides – biochemical, small-molecule microarray, 635/667 nm fluorescence, BSA, DTT, primary screen (AID 1130); conditions: 635 nm fluorescence, higher = more signal;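 further: composite of spot emission at 667 nm and signal to noise over triplicate slides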
[4] = system: Fibrinogen (Alexa647-labelled); test: Alexa647-fibrinogen binding to printed small molecules – biochemical, small-molecule microarray, 635/667 nm fluorescence, artefact control for SMM control-protein annotation, profiling panel (AID 1131); conditions: fibrinogen-A647 binding fluorescence, higher = more signal;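 further: z-score merges 667 nm fluorescence with per-spot signal-to-noise over triplicate slides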
[5] = target: Follistatin (Homo sapiens) (UniProt P19883); test: FST protein binding to printed compounds – biochemical, small-molecule microarray, 635/667 nm fluorescence, primary screen (AID 1132); conditions: 635 nm fluorescence, higher = more signal
[6] = target: Fibroblast growth factor 2 (Homo sapiens) (UniProt P09038); test: basic fibroblast growth factor binding to printed compounds – biochemical, small-molecule microarray, 635/667 nm fluorescence, primary screen (AID 1133); conditions: FGF2, fluorescence 635/667, higher = more signal
[7] = JC-1 mitochondrial potential readout, lung cancer cells – cell-based, A549, JC-1 fluorescence, basal, 24 h, 100 nL, profiling panel (AID 1138); conditions: higher = more signal;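 further: A549 lung adenocarcinoma cells under basal conditions with no added stimulus; test concentration not given here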
Lefty1 = Lefty1 protein binding to printed compounds – biochemical, small-molecule microarray, 635/667 nm fluorescence, primary screen (AID 1139); conditions: fluorescence 635/667, higher = more signal
[8] = system: wheat germ agglutinin (Triticum aestivum), Alexa647-labelled; test: Alexa647-WGA lectin binding to printed small molecules – biochemical, small-molecule microarray, 635/667 nm fluorescence, artefact control for SMM control-protein annotation, profiling panel (AID 1140); conditions: WGA-A647 binding, 635 nm fluorescence, higher = more signal;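 further: score merges 667 nm feature emission with signal to noise over triplicate slides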
[9] = target: Luciferin 4-monooxygenase (Photinus pyralis) (UniProt P08659); test: inhibition of purified Photinus pyralis luciferase – biochemical, luminescence, purified enzyme, 2006 set, primary screen (AID 1141); conditions: purified firefly luciferase, SteadyGlo luminescence, 30 min; higher = more signal, called active from +8 up or from −8 down;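 further: cell-free assay with purified firefly luciferase at 100 ng per well in PBS; test concentration not given here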
[10] = system: Wnt5a (protein binding on small-molecule microarray); test: small molecules binding Wnt5a protein – biophysical, small-molecule microarray, 635/667 nm fluorescence, primary screen (AID 1142); conditions: 635 nm fluorescence, higher = more signal;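 further: fluorescence read at 667 nm with signal to noise per printed feature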
[11] = ATP-based viability of Huh7 replicon cells – cell-based, CellTiter-Glo luminescence, basal, 48 h, cytotoxicity control for HCV replication inhibitor project, primary screen (AID 1143); conditions: higher = more signal, called active from +8 up or from −8 down;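 further: Huh7 hepatoma cells carrying a hepatitis C replication reporter with no stimulus; test concentration not given here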
[12] = Pseudomonas biofilm growth suppression – PAO1 strain, BacTiter-Glo luminescence, LB-PBS, primary screen (AID 1144); conditions: P. aeruginosa PAO1 biofilm, 12 h, higher = more signal
[13] = basal CRE-LacZ reporter activity in PC12 – cell-based, unstimulated, primary screen (AID 1145); conditions: no forskolin, luminescence, 4.5 h, higher = more signal, called active from +8 up or from −8 down
[14] = forskolin-driven CRE-LacZ activity in PC12 – cell-based, CRE-LacZ reporter, forskolin-stimulated, primary screen (AID 1146); conditions: luminescence, 4.5 h, higher = more signal, called active from +8 up or from −8 down;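 further: PC12 cells with 6xCRE LacZ reporter stimulated by forskolin 10 µM; beta-galactosidase reporter signal reflecting CREB driven transcription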
[15] = target: Streptavidin (Streptomyces avidinii) (UniProt P22629); test: compounds binding control protein streptavidin – biophysical, small-molecule microarray, 635/667 nm fluorescence, artefact control for SMM compound annotation, primary screen (AID 1147); conditions: higher = more signal;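 further: signal reflects streptavidin binding to arrayed compounds as a control protein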
[16] = probe aInhba binding on compound microarray – biochemical, small-molecule microarray, 635/667 nm fluorescence, primary screen (AID 1148); conditions: higher = more signal;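 further: score merges 667nm spot fluorescence with signal-to-noise for antibody binding to printed compounds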
Torsin-1A (Homo sapiens) [17] = target: Torsin-1A (Homo sapiens) (UniProt O14656); test: TOR1A wild-type binding on microarray – cell lysate, small-molecule microarray, lysate, 635/667 nm, primary screen (AID 1149); conditions: COS7 hTOR1A-WT lysate, 635 nm fluorescence, higher = more signal
Torsin-1A (Homo sapiens) [18] = target: Torsin-1A (Homo sapiens) (UniProt O14656); test: torsin A mutant lysate binding on microarrays – cell lysate, small-molecule microarray, COS7 lysate, 635/667 nm fluorescence, primary screen (AID 1150); conditions: COS7 hTOR1A mutant lysate, 635 nm fluorescence, higher = more signal;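 further: score pools 667 nm emission and signal to noise measuring lysate protein binding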
[19] = system: Sonic hedgehog protein (Shh); test: Sonic hedgehog microarray binding compounds – biochemical, small-molecule microarray, 635/667 nm fluorescence, primary screen (AID 1151); conditions: 635 nm fluorescence, higher = more signal;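 further: Shh protein binding to compounds spotted on small-molecule microarray slides; score combines spot fluorescence intensity with signal-to-noise across triplicate slides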

Sequence of Follistatin (Homo sapiens) (P19883 whole entry, looked up): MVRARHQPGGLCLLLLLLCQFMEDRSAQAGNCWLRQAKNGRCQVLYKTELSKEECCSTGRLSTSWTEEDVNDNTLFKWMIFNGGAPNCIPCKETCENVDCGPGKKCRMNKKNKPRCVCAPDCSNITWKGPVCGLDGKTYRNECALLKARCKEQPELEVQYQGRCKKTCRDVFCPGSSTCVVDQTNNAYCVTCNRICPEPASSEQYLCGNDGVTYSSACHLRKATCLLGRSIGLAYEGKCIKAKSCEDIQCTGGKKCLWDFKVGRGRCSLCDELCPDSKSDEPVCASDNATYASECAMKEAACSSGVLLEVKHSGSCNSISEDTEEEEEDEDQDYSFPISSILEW
Sequence of Focal adhesion kinase 1 (Homo sapiens) (Q05397 whole entry, looked up): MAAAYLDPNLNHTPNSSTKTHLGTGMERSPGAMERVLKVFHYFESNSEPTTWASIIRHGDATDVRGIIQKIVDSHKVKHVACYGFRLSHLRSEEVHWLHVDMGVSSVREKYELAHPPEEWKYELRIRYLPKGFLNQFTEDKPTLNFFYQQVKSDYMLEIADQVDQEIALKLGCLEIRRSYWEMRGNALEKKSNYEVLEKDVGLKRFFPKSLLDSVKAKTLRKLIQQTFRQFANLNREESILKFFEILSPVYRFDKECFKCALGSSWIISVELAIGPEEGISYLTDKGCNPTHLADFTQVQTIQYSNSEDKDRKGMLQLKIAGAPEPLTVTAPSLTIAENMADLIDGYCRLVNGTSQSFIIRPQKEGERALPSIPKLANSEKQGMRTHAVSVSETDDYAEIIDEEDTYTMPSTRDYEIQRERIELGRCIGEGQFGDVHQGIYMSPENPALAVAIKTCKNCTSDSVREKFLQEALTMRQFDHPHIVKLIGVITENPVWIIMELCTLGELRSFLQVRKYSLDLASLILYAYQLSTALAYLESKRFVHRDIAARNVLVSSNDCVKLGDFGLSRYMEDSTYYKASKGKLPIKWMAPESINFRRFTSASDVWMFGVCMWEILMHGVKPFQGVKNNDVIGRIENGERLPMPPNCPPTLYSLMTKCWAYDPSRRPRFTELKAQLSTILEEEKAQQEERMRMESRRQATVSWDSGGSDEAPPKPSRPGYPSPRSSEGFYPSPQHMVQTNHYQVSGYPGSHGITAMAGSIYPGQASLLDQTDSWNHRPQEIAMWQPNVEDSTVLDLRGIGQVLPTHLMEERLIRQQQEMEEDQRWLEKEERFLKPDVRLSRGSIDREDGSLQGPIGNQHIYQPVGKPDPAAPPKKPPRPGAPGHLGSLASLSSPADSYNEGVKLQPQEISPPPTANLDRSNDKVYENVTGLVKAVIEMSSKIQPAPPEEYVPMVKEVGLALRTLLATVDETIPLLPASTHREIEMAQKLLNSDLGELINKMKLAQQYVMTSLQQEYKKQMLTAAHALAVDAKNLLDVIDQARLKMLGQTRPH
Sequence of Torsin-1A (Homo sapiens) (O14656 whole entry, looked up): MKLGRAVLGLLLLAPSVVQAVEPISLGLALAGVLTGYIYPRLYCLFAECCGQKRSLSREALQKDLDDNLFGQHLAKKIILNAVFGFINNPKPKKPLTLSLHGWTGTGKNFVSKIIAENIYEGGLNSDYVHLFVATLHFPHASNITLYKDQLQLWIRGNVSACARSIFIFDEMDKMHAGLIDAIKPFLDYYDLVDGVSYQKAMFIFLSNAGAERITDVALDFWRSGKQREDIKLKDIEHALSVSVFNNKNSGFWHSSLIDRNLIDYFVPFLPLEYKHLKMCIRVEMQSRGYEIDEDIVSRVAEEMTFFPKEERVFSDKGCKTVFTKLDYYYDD
Sequence of Streptavidin (Streptomyces avidinii) (P22629 whole entry, looked up): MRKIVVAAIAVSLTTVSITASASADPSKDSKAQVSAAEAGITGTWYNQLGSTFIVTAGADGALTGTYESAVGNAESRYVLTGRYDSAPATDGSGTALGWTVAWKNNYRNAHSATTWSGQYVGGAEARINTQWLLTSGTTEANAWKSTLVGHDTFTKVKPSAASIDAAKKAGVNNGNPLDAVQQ
Sequence of Fibroblast growth factor 2 (Homo sapiens) (P09038 whole entry, looked up): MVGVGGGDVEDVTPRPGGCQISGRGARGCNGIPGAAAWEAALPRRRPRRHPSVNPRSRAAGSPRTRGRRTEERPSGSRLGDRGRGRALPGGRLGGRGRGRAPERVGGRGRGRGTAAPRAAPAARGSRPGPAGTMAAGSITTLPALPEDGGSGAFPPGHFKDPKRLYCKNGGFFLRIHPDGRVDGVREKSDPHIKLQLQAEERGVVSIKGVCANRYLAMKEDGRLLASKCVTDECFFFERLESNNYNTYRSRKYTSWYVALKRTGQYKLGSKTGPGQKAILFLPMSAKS
Sequence of Luciferin 4-monooxygenase (Photinus pyralis) (P08659 whole entry, looked up): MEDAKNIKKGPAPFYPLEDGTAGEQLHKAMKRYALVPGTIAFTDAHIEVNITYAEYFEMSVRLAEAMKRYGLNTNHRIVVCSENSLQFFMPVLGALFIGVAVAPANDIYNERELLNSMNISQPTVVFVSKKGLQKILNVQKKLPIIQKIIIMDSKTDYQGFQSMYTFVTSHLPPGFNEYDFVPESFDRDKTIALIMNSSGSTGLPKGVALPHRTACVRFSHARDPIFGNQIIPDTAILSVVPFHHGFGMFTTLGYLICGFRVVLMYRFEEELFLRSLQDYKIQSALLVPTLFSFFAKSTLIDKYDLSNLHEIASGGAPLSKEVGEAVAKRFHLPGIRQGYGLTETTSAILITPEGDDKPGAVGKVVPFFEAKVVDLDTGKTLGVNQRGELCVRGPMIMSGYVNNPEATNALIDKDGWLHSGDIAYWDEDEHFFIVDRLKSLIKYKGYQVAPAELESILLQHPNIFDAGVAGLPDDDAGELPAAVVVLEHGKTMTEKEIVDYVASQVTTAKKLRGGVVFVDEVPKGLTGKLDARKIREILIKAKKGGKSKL

| SMILES | composite z-score [1] | composite z-score [2] | composite z-score [3] | composite z-score [4] | composite z-score [5] | composite z-score [6] | z-score [7] | composite z-score (Lefty1) | composite z-score [8] | z-score [9] | composite z-score [10] | z-score [11] | z-score [12] | z-score [13] | z-score [14] | composite z-score [15] | composite z-score [16] | composite z-score (Torsin-1A (Homo sapiens) [17]) | composite z-score (Torsin-1A (Homo sapiens) [18]) | composite z-score [19] |
| --- | --- | --- | --- | --- | --- | --- | --- | --- | --- | --- | --- | --- | --- | --- | --- | --- | --- | --- | --- | --- |
| C=C(C(=O)CC[C@@H](OC(=O)c1ccccc1-c1ccccc1C(=O)O)c1ccccc1OCCO)C(C)C | -0.186 | 1.23 | 0.183 | 0.532 | 1.46 | 1.77 | -0.0391 | 1.58 | 0.109 | -0.679 (inactive) | 0.618 | 0.182 (inactive) | -0.695 (inactive) | 3.64 (inactive) | 3.34 (inactive) | -0.344 | -0.0529 | 0.908 | 0.663 | 2.3 |
| [N-]=[N+]=NCc1ccccc1[C@@H]1OC(c2ccc(OCCCO)cc2)=N[C@]1(Cc1ccccc1N=[N+]=[N-])C(=O)N1CCCCC1 | 1.97 | 1.24 | 0.182 | 0.816 | 0.845 | 0.483 | 0.909 | 0.082 | 0.756 | -1.61 (inactive) | 0.0032 | -1.91 (inactive) | -0.166 (inactive) | -0.753 (inactive) | -0.189 (inactive) | 1.58 | 0.329 | 0.133 | 1.31 | 0.0257 |
| O=C1c2ccccc2[C@](Cc2ccccc2I)(C(=O)NC2CC2)[C@H](c2ccc(CO)cc2)N1Cc1ccccc1C(F)(F)F | 0.0698 | 0.749 | -0.226 | 0.938 | 1.15 | 0.0532 | -0.254 | 1.26 | 1.15 | 0.0135 (inactive) | -0.15 | -4.84 (inactive) | -0.0186 (inactive) | 0.764 (inactive) | -0.5 (inactive) | 0.671 | 1.25 | 0.147 | 0.16 | 0.792 |
| COC(=O)[C@@]1(Cc2ccc(F)cc2)[C@H]2c3cc(C(=O)N4CCCC4)n(C)c3C[C@H]2CN1C(=O)c1ccccc1 | 2.46 | 1.23 | 0.746 | 0.422 | 0.253 | -0.325 | 0.312 | -0.983 | 0.0993 | 0.745 (inactive) | 0.926 | -1.4 (inactive) | -0.666 (inactive) | 0.58 (inactive) | 0.736 (inactive) | 1.18 | 0.757 | 0.492 | 1.34 | -0.928 |
| COCC1=C2[C@@H](CCc3ccccc3)OB(O)C[C@@H]2[C@@H]2C(=O)N(C)C(=O)[C@@H]2C1 | 0.0751 | 0.003 | 0.164 | 0.353 | 0.309 | 0.833 | -0.0837 | 0.0961 | -0.098 | -0.171 (inactive) | -0.16 | 0.0876 (inactive) | 0.0987 (inactive) | -0.871 (inactive) | 1.08 (inactive) | 0.0675 | -0.113 | 0.607 | -0.0933 | 0.588 |
| [N-]=[N+]=Nc1ccccc1C[C@]1(C(=O)O)N=C(c2ccc(OCCCO)cc2)O[C@H]1c1ccccc1N=[N+]=[N-] | 1.45 | 1.21 | 0.507 | 0.986 | 0.945 | 0.0923 | 0.64 | -0.676 | 1.25 | -5.36 (inactive) | 0.0284 | -1.26 (inactive) | 0.0243 (inactive) | 0.274 (inactive) | -1.65 (inactive) | 1.58 | 0.362 | 0.327 | 0.241 | -0.0242 |
| C=C[C@@H](OC)[C@H](OC(=O)Nc1ccc(SC)cc1)c1ccc(OCCO)cc1 | 2.02 | 0.815 | 0.317 | 0.951 | 1.17 | 0.377 | -1.48 | 0.545 | 0.653 | -2.25 (inactive) | 0.502 | -2.53 (inactive) | -0.918 (inactive) | 9.77 (active) | 0.136 (inactive) | 0.22 | -0.071 | 0.615 | 0.8 | 1.2 |
| COCCOC(=O)N1C(=O)[C@@]2(c3ccccc31)[C@H](c1ccccc1OCCO)N1[C@H](c3ccccc3)[C@H](c3ccccc3)OC(=O)[C@H]1[C@@H]2C(=O)N1CCCCCCC1 | 0.703 | 1.32 | 3.01 | 0.995 | 1.53 | 1.55 | -0.0428 | 1.71 | 1.63 | -0.507 (inactive) | 1.82 | -3.1 (inactive) | -0.41 (inactive) | -0.744 (inactive) | 4.93 (inactive) | 3.64 | 2.24 | 2.69 | 2.39 | 1.77 |
| C=C(CCCC)/C(=C/C[C@H](OC(C)=O)c1ccc(OCCO)cc1)c1cc(C(=O)OC)ccc1OC | 0.124 | 1.04 | 0.667 | 0.046 | 0.935 | 0.103 | 1.78 | 0.929 | 0.775 | -1.69 (inactive) | 0.613 | -1.03 (inactive) | -0.8 (inactive) | 8.05 (active) | -0.499 (inactive) | 0.156 | 0.0363 | -0.453 | 0.886 | 0.803 |
| CO[C@H]1O[C@H](CO)[C@@H](OC(=O)Nc2ccc(C#N)cc2)[C@@H]2OC(=O)[C@H](Cc3cccc(Br)c3)C/C=C/C[C@@H](Cc3cccc(Br)c3)C(=O)O[C@@H]12 | 1.26 | 0.776 | -0.611 | 0.448 | 1.2 | 0.707 | 1.39 | 1.13 | 0.655 | 0.782 (inactive) | 0.563 | -3.82 (inactive) | -1.36 (inactive) | -0.602 (inactive) | -0.404 (inactive) | 0.336 | -0.0327 | 0.185 | -0.163 | 1.34 |
